Test [1] can be described thus: NCI Yeast Anticancer Drug Screen. Data for the rad50 strain (AID 155).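 Further: 0% = growth of vehicle-only cultures of the same strain.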 The note with it: S. cerevisiae rad50 strain growth inhibition, stronger effect = higher value. In outline:
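DNA repair mutant yeast, compound exposure, growth read-out; inhibition is taken relative to vehicle.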

Test [2] is described as follows: NCI Yeast Anticancer Drug Screen. Data for the mec2-1 strain (AID 157). The note with it: S. cerevisiae mec2-1 strain, stronger effect = higher value. A digest of the protocol: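 Each compound was tested on mec2-1 yeast, a strain altered in DNA damage repair or cell cycle control. Growth inhibition is reported relative to vehicle.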
Test [3] can be described thus: NCI Yeast Anticancer Drug Screen. Data for the sgs1 mgt1 strain (AID 161).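 Further: 0% = growth of cultures given vehicle only.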 The following applies: S. cerevisiae sgs1 mgt1 strain, stronger effect = higher value. A digest of the protocol:
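Mutant yeast exposed to compound; growth scored against vehicle-only wells.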

A short description of test [4]: NCI Yeast Anticancer Drug Screen. Data for the cln2 rad14 strain (AID 165).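 Further: 0% = growth equal to vehicle treated cultures.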 The following applies: S. cerevisiae cln2 rad14 strain, stronger effect = higher value. A digest of the protocol:
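Test compounds were added to cln2 rad14 yeast cultures; inhibition of growth was then determined by comparison with vehicle treatment.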

Test [5] in a line: NCI Yeast Anticancer Drug Screen. Data for the bub3 strain (AID 167). The note with it: S. cerevisiae bub3 mutant strain, stronger effect = higher value. In outline:
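In this screen, a yeast mutant lacking normal mitotic checkpoint function is challenged with compound. Relative growth versus vehicle gives the inhibition value.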

A short description of test [6]: NCI Yeast Anticancer Drug Screen. Data for the mlh1 rad18 strain (AID 175). The following applies: S. cerevisiae mlh1 rad18 strain growth inhibition, stronger effect = higher value. A digest of the protocol: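 Inhibition values reflect reduced growth of mutant yeast versus vehicle-treated controls following compound exposure; the mutations affect DNA damage repair.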
Setting [7] is: at 5.0 µM (retest, dose inferred, filed as 0.5).
The mark [8] stands for this setting: at 50.0 µM (retest, dose inferred, filed as 5.0).

The panel holds about 79,000 compounds, 15% with a hit somewhere; the sample as a whole holds those more often. A number with no mark means an inactive call. Activity calls are given as the source filed them. No stated cut-off is given here; in the data, active means growth inhibition above about 70%; inactive means the rest. *1 amine or outer side, *2 acyl side, *3 side chain or, on linkers, in order; H or OH if unused. Where a SMILES comes first, the peptide text is derived from it. Bridges are numbered along the chain shown (N, C = ends). Roman numbers before positions name the chains, in order. [ ]: non-standard residue; d: D form. Actinocin(9to1) = Cc1c2oc3c(C)ccc(C(=O)[*:1])c3nc-2c(C(=O)[*:2])c(N)c1=O; NMeV = CN[CH](C(=O)O)C(C)C; Pip = O=C(O)[CH]1CCCCN1; Sar = CNCC(=O)O

As for `CCCCc1c2c(nc3c1CC/C(=C\c1ccccc1)C3=O)CCCC2`, the growth inhibition is -23% in test [1] (setting [7]); 97% (active) in test [1] (setting [8]); 65.8% in test [1] (at 50.0 µM); -7% in test [2] (setting [7]); 98% (active) in test [2] (setting [8]); 48.5% in test [2] (at 50.0 µM). Besides, the growth inhibition in test [3] (setting [7]) is -11%; in test [3] (setting [8]), 97% (active); in test [3] (at 50.0 µM) it was 69.6%; in test [4] (setting [7]), -1%; in test [4] (setting [8]) it was 97% (active); in test [4] (at 50.0 µM), 38%. Moreover, the growth inhibition in test [5] (setting [7]) was -1%; in test [5] (setting [8]) it was 98% (active); in test [5] (at 50.0 µM), 54%; in test [6] (setting [7]) it was -19%; in test [6] (setting [8]), 97% (active); in test [6] (at 50.0 µM), 49.7%.
Take `CC12CCC(O)CC1CCC1C2CCC2(C)C(NC(=O)N(CCCl)N=O)CCC12` (stereo not given): the growth inhibition is 6% in test [1] (setting [7]); 74% (active) in test [1] (setting [8]); 91.3% (active) in test [1] (at 50.0 µM); 2% in test [2] (setting [7]); 78% (active) in test [2] (setting [8]); 80.5% (active) in test [2] (at 50.0 µM). For the same compound, the growth inhibition in test [3] (setting [7]) is -205%; in test [3] (setting [8]) it was 84% (active); in test [3] (at 50.0 µM) it was 92.9% (active); in test [4] (setting [7]) it was -1%; in test [4] (setting [8]) it was 35%; in test [4] (at 50.0 µM) it was 65.8%. The growth inhibition in test [5] (setting [7]) was -7%; in test [5] (setting [8]), 63%; in test [5] (at 50.0 µM), 56.8%; in test [6] (setting [7]), 46%; in test [6] (setting [8]) it was 94% (active); in test [6] (at 50.0 µM), 94.5% (active).
Regarding `CC(=O)CCC(Br)(CCC(Br)(CCC(C)=O)[N+](=O)[O-])[N+](=O)[O-]` (stereo not given), the growth inhibition was 0% in test [1] (setting [7]); 13% in test [1] (setting [8]); 95.2% (active) in test [1] (at 50.0 µM); 8% in test [2] (setting [7]); 14% in test [2] (setting [8]); 90.5% (active) in test [2] (at 50.0 µM). Also, the growth inhibition was -5% in test [3] (setting [7]); 33% in test [3] (setting [8]); 81.8% (active) in test [3] (at 50.0 µM); 15% in test [4] (setting [7]); 29% in test [4] (setting [8]); 91.5% (active) in test [4] (at 50.0 µM). In addition, the growth inhibition was 11% in test [5] (setting [7]); 28% in test [5] (setting [8]); 79% (active) in test [5] (at 50.0 µM); 12% in test [6] (setting [7]); 22% in test [6] (setting [8]); 98.3% (active) in test [6] (at 50.0 µM).
In the case of `COc1ccccc1/C=C/c1ccnc2ccccc12`, the growth inhibition is 31% in test [1] (setting [7]); 97% (active) in test [1] (setting [8]); 72.7% (active) in test [1] (at 50.0 µM); 15% in test [2] (setting [7]); 97% (active) in test [2] (setting [8]); 90.2% (active) in test [2] (at 50.0 µM). For the same compound, the growth inhibition was 24% in test [3] (setting [7]); 98% (active) in test [3] (setting [8]); 88% (active) in test [3] (at 50.0 µM); 13% in test [4] (setting [7]); 84% (active) in test [4] (setting [8]); 65.1% in test [4] (at 50.0 µM). Moreover, the growth inhibition in test [5] (setting [7]) is 24%; in test [5] (setting [8]), 97% (active); in test [5] (at 50.0 µM), 84.8% (active); in test [6] (setting [7]), 24%; in test [6] (setting [8]), 96% (active); in test [6] (at 50.0 µM), 91.7% (active).
As for `SCCc1ccccn1`, the growth inhibition is -3% in test [1] (setting [7]); 20% in test [1] (setting [8]); 0.4% in test [1] (at 50.0 µM); -2% in test [2] (setting [7]); 20% in test [2] (setting [8]); 42% in test [2] (at 50.0 µM). For the same compound, the growth inhibition is 1% in test [3] (setting [7]); 13% in test [3] (setting [8]); 3.65% in test [3] (at 50.0 µM); -6% in test [4] (setting [7]); 10% in test [4] (setting [8]); 15.1% in test [4] (at 50.0 µM). Also, the growth inhibition in test [5] (setting [7]) was -1%; in test [5] (setting [8]), 14%; in test [5] (at 50.0 µM) it was 32.1%; in test [6] (setting [7]), -1%; in test [6] (setting [8]) it was 19%; in test [6] (at 50.0 µM) it was 73.1% (active).
In the case of `Nc1ccc2c(c1)Cc1c(Cl)cccc1-2`, the growth inhibition in test [1] (setting [7]) is 1%; in test [1] (setting [8]), 95% (active); in test [1] (at 50.0 µM), 96% (active); in test [2] (setting [7]), 3%; in test [2] (setting [8]), 96% (active); in test [2] (at 50.0 µM), 54.4%. Besides, the growth inhibition was 3% in test [3] (setting [7]); 90% (active) in test [3] (setting [8]); 89.4% (active) in test [3] (at 50.0 µM); -12% in test [4] (setting [7]); 92% (active) in test [4] (setting [8]); 80.2% (active) in test [4] (at 50.0 µM). Further, the growth inhibition in test [5] (setting [7]) is -3%; in test [5] (setting [8]) it was 94% (active); in test [5] (at 50.0 µM) it was 94.3% (active); in test [6] (setting [7]), -1%; in test [6] (setting [8]), 95% (active); in test [6] (at 50.0 µM), 95.2% (active).
Turning to `Cc1c2oc3c(C)ccc(C(=O)NC4C(=O)NC(C(C)C)C(=O)N5CCCCC5C(=O)N(C)CC(=O)N(C)C(C(C)C)C(=O)OC4C)c3nc-2c(C(=O)NC2C(=O)NC(C(C)C)C(=O)N3CCCCC3C(=O)N(C)CC(=O)N(C)C(C(C)C)C(=O)OC2C)c(N)c1=O` (stereo not given) (I: TV[Pip][Sar][NMeV] / II: TV[Pip][Sar][NMeV]; ester I:1-I:C, II:1-II:C; linker I:N-II:N via Actinocin(9to1); configuration not given here), the growth inhibition in test [1] (setting [7]) is -11%; in test [1] (setting [8]), 91% (active); in test [1] (at 50.0 µM), 69.4%; in test [2] (setting [7]) it was -22%; in test [2] (setting [8]), 43%; in test [2] (at 50.0 µM) it was 48.3%. In addition, the growth inhibition in test [3] (setting [7]) is 7%; in test [3] (setting [8]), 28%; in test [3] (at 50.0 µM), 59.4%; in test [4] (setting [7]), 6%; in test [4] (setting [8]), 64%; in test [4] (at 50.0 µM), 29.3%. For the same compound, the growth inhibition in test [5] (setting [7]) was 0%; in test [5] (setting [8]), 80% (active); in test [5] (at 50.0 µM), 73.6% (active); in test [6] (setting [7]) it was 10%; in test [6] (setting [8]), 79% (active); in test [6] (at 50.0 µM) it was 45.6%.
On to `Cc1cc2c(cc1C)C(=O)OC2=O`, for which the growth inhibition in test [1] (setting [7]) is 1%; in test [1] (setting [8]) it was 14%; in test [1] (at 50.0 µM), 72% (active); in test [2] (setting [7]), -1%; in test [2] (setting [8]), -1%; in test [2] (at 50.0 µM) it was 45.5%. Moreover, the growth inhibition in test [3] (setting [7]) is 2%; in test [3] (setting [8]) it was 1%; in test [3] (at 50.0 µM), 36.3%; in test [4] (setting [7]), 1%; in test [4] (setting [8]) it was -1%; in test [4] (at 50.0 µM) it was 31.6%. The growth inhibition in test [5] (setting [7]) was -3%; in test [5] (setting [8]), 5%; in test [5] (at 50.0 µM), 83.5% (active); in test [6] (setting [7]), -2%; in test [6] (setting [8]), 5%; in test [6] (at 50.0 µM) it was 41.5%.
Take `CCOC(=O)Nc1c(F)cc(F)cc1F`: the growth inhibition was 0% in test [1] (setting [7]); 0% in test [1] (setting [8]); 8.65% in test [1] (at 50.0 µM); -32% in test [2] (setting [7]); 1% in test [2] (setting [8]); 5.6% in test [2] (at 50.0 µM). For the same compound, the growth inhibition is 1% in test [3] (setting [7]); -1% in test [3] (setting [8]); -7.55% in test [3] (at 50.0 µM); -2% in test [4] (setting [7]); -4% in test [4] (setting [8]); 45.2% in test [4] (at 50.0 µM). Further, the growth inhibition was -5% in test [5] (setting [7]); -2% in test [5] (setting [8]); 4.25% in test [5] (at 50.0 µM); 2% in test [6] (setting [7]); 0% in test [6] (setting [8]); -0.05% in test [6] (at 50.0 µM).
In the case of `CC(C=O)=C(c1ccccc1)c1ccccc1`, the growth inhibition was -147% in test [1] (setting [7]); -157% in test [1] (setting [8]); 23.8% in test [1] (at 50.0 µM); -50% in test [2] (setting [7]); -56% in test [2] (setting [8]); 24.6% in test [2] (at 50.0 µM). The growth inhibition in test [3] (setting [7]) was -57%; in test [3] (setting [8]) it was -64%; in test [3] (at 50.0 µM), 49.2%; in test [4] (setting [7]), -54%; in test [4] (setting [8]), -56%; in test [4] (at 50.0 µM), 23.8%. Further, the growth inhibition in test [5] (setting [7]) is -62%; in test [5] (setting [8]), -74%; in test [5] (at 50.0 µM), 0.3%; in test [6] (setting [7]), -115%; in test [6] (setting [8]), -111%; in test [6] (at 50.0 µM), 28.4%.
